Laboratory results from PubChem BioAssay AID720706 (Broad Institute, 2013).
Out of some 350,000 compounds screened, about 5,500 (1.6%) were called active.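 Rule for the calls: active = significant combined selectivity score with lowered wild-type GFP, culture density cut under 30%, mutant RFP and density less affected; inactive = any of these conditions unmet.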 Many of the other results were omitted from the sample, so actives are more common in it than they were.

Test: GFP drop in mixed WT/humanized-ribosome E. coli culture – GFP/RFP fluorescence, OD600, single point, bacterial rRNA inhibitor project, primary screen (AID 720706)
Conditions: E. coli WT GFP vs humanized-ribosome RFP mutants, 24 h; GFP signal change (wild-type ribosome): stronger effect = lower value, DMSO median 0, no signal -100; OD600 change: measured here: OD600 growth, DMSO median 0, no signal -100; RFP signal change: measured here: RFP humanized mutant strains, DMSO median 0, no signal -100, concentration not given here

Structure (SMILES)	GFP signal change (wild-type ribosome)	OD600 change	RFP signal change
COc1ccc(-c2cnc3c(c2)C(=O)N([C@H](C)CO)C[C@@H](C)[C@H](CN(C)C(=O)Cc2ccncc2)O3)cc1	-1.52% (inactive)	2.2%	-0.471%
Cc1cccc(OCC(=O)NC(=S)Nc2ccccc2N2CCOCC2)c1	-22.8% (active)	-9.72%	1.75%
O=C(NNS(=O)(=O)c1ccccc1)c1cnn(-c2ccc(Cl)cc2)c1C(F)(F)F	-40.1% (active)	20.1%	3.85%
CC(C)NC(=O)NCC[C@H]1CC[C@@H](NS(=O)(=O)c2ccc(Oc3ccccc3)cc2)[C@@H](CO)O1	-0.321% (inactive)	-25.1%	-2%
COc1cccc(NC(=O)COc2cccnc2[N+](=O)[O-])c1	2.25% (inactive)	2.69%	-3.22%
C[C@@H]1CN([C@H](C)CO)C(=O)Cc2cc(NS(=O)(=O)c3cn(C)cn3)ccc2O[C@@H]1CN(C)C(=O)Nc1ccccc1	6.08% (inactive)	7.32%	-1.29%
COc1cc(C(=O)NCc2cc3cc(Cl)ccc3n2C)cc(OC)c1OC	4.54% (inactive)	12%	5.4%
O=C(C1CCOCC1)N1C[C@H]2[C@@H](c3ccccc31)[C@@H](CO)N2Cc1ccccc1	-1.33% (inactive)	0.79%	-0.998%
C[C@H](CO)N1C[C@H](C)[C@H](CN(C)Cc2ccncc2)Oc2ccc(NC(=O)Nc3ccc(F)cc3)cc2C1=O	0.717% (inactive)	-2.2%	-2.45%
COc1ccc(S(=O)(=O)N(C)C[C@@H]2Oc3ccc(NC(=O)CCC(F)(F)F)cc3C(=O)N([C@@H](C)CO)C[C@@H]2C)cc1	2.48% (inactive)	3.34%	-0.798%
c1ccc2sc(NN=C3CCCC3)nc2c1	-34.8% (active)	-19.9%	0.135%
COCC#Cc1ccc2c(c1)O[C@H](CN(C)C(=O)CC1CC1)[C@@H](C)CN([C@@H](C)CO)S2(=O)=O	1.22% (inactive)	3.88%	-1.84%
COc1cccc(CN2CC3(CN(Cc4ccccn4)C3)c3c([nH]c4cc(OC)ccc34)[C@@H]2CO)c1	0.969% (inactive)	8.73%	5.99%
Cc1nnc(SCc2ccc(C(=O)c3ccc(Cl)cc3)o2)n1-c1ccccc1	-32.1% (active)	-22.7%	3.57%
O=C(O)c1ccccc1-c1ccccc1C(=O)NCCc1ccccc1	7.6% (inactive)	2.74%	2.49%
CN1CCN(C(=O)C[C@H]2CC[C@@H]3[C@H](COC[C@@H](O)CN3CC3CCCC3)O2)CC1	-1.31% (inactive)	7.95%	-2.61%
CNC[C@H]1OCCCC[C@@H](C)Oc2ccc(NS(=O)(=O)c3ccc(F)cc3)cc2C(=O)N([C@H](C)CO)C[C@H]1C	2.84% (inactive)	7.37%	-0.102%
CC(=O)N1N=C(c2ccncc2)OC1(Cc1ccccc1)Cc1ccccc1	-37.5% (active)	-22%	-2.93%
